According to PubChem BioAssay (NCI):
The panel holds about 83,000 compounds, 20% with a hit somewhere; the sample as a whole holds those more often.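 48-hour exposure, single concentration, 96-well plates; percent growth endpoint where 0 means no net growth. Active: below 10.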 Unmarked numbers belong to inactive results. Active and inactive are the calls of the source.

Tests used:
Assay in all cases: NCI-60 one-dose screen, 48 h (100 = growth as untreated, 0 = no growth, -100 = all killed)
Conditions in all cases: 10 µM unless noted
[1] = tested on: SK-MEL-2 melanoma
[2] = tested on: EKVX NSCLC
[3] = tested on: SN12C renal
[4] = tested on: UO-31 renal
[5] = tested on: TK-10 renal
[6] = tested on: ACHN renal
[7] = tested on: A498 renal
[8] = tested on: CCRF-CEM leukemia
[9] = tested on: MOLT-4 leukemia
[10] = tested on: SR leukemia
[11] = tested on: RPMI-8226 leukemia
[12] = tested on: OVCAR-8 ovarian
[13] = tested on: OVCAR-5 ovarian
[14] = tested on: OVCAR-4 ovarian
[15] = tested on: SK-OV-3 ovarian
[16] = tested on: IGROV1 ovarian
[17] = tested on: OVCAR-3 ovarian
[18] = tested on: HS 578T breast
[19] = tested on: NCI/ADR-RES ovarian
[20] = tested on: CAKI-1 renal

SMILES | growth [1] | growth [2] | growth [3] | growth [4] | growth [5] | growth [6] | growth [7] | growth [8] | growth [9] | growth [10] | growth [11] | growth [12] | growth [13] | growth [14] | growth [15] | growth [16] | growth [17] | growth [18] | growth [19] | growth [20]
Oc1ccc(CCC2CCNc3ccccc32)cc1 (stereo unspecified) | 86.7% | 53.5% | 86% | 78.9% | 93.2% | 66.9% | 69.2% | 69.1% | 84.8% | 75.7% | 45.2% | 73.4% | 97.9% | 63.2% | 73.1% | 91.1% | 84.1% | 91.8% | 74.7% | 
COc1ccc(Nc2cc(Cl)ccc2C(=O)O)cn1 | 115% | 130% | 93.2% | 88.9% | 156% | 108% | 90.9% | 96.3% | 93.5% | 109% | 90.6% | 103% | 107% | 103% | 97.3% | 115% | 94.5% | 95.8% | 109% | 
COc1cc(C(=O)NC(=S)NCc2ccncc2)cc(OC)c1OC | 89.5% | 99.4% | 102% | 77.4% | 103% | 94.2% |  | 99.5% |  | 74.2% | 97.2% | 103% | 107% |  |  | 107% | 105% | 106% | 98.2% | 91.4%
CCNc1ccc2ccccc2c1N=Nc1ccc(N=Nc2ccccc2)cc1 | 64.6% | 98.5% | 96% | 71.1% | 128% | 95.2% |  | 95.8% | 82.2% |  | 95.9% | 104% | 93.1% | 98.4% | 97.4% | 0.773% (active) | 109% | 110% | 109% | 107%
CCOC(=O)c1ccc(NC(=O)Nc2nccs2)cc1 | -38.4% (active) | 55.5% | 24.7% | 14.8% | 31.6% | 9.97% (active) |  | -0.276% (active) | -2.7% (active) |  | 6.43% (active) | 8.24% (active) | 25.9% | 16.7% | 10.8% | -16.2% (active) | -48.8% (active) | 48.4% | -6.67% (active) | 22.2%
CC(=O)O[C@H]1CC[C@]2(C)C3=C(C(=O)C[C@H]2C1(C)C)[C@]1(C)CC[C@H]([C@H](C)CCC(=O)O)[C@@]1(C)CC3=O | 95.3% | 90.8% | 106% | 92.2% | 98.4% | 103% | 84.9% | 98.9% | 98% | 82.6% | 101% | 109% | 100% | 94.7% | 99.3% | 103% | 102% | 119% | 100% | 
S=C=Nc1ccc2ccccc2c1 | 106% | 103% | 111% | 85.1% | 109% | 100% |  | 106% | 98.1% |  | 103% | 105% | 107% |  |  | 117% | 114% | 104% | 102% | 87.7%
BrCc1cccc(C[P+](c2ccccc2)(c2ccccc2)c2ccccc2)c1 | 70.4% | 44.6% | 57.7% | 70.7% | 90.8% | 82.7% | 84.1% | 36.1% | 84.9% | 50.3% | 22.6% | 29.2% | 81.2% | 36.8% | 90.2% | 38.8% | 14.2% |  | 111% | 
O=C(O)CCCCCNC(=O)OCc1ccccc1 | 119% | 98.1% | 97% | 72.9% | 109% | 101% | 103% | 0.55% (active) | 110% | 98% | 81.5% | 112% | 97.7% | 98.5% | 106% | 93.9% | 104% |  | 110% | 
CS(=O)CC(=N\O)/C(CS(C)=O)=N\O (stereo unspecified) | 102% | 99.1% | 97.6% | 85.3% | 106% | 107% |  | 101% | 105% |  | 100% | 95.5% | 103% | 103% | 103% | 109% | 108% | 106% | 108% | 91.2%
CCNCC(C)(C)O | 107% | 99.6% | 101% | 83.6% | 108% | 110% |  | 106% | 99.2% |  | 107% | 106% | 100% | 98.7% | 110% | 112% | 117% | 113% | 102% | 99.1%
C=CCc1cc(OC)c(O)c(OC)c1 | 102% | 101% | 102% | 92.5% | 113% | 102% |  | 109% |  | 87.1% | 97.6% | 103% | 96.8% | 102% | 103% |  | 106% | 107% | 99.8% | 97.6%
Nc1nc(N)nc(N2CCCCC2)n1 | 100% | 107% | 102% | 87.4% | 91.6% | 110% |  |  | 107% | 97.9% | 101% | 105% | 102% | 111% | 106% | 96% | 105% | 97.3% | 110% | 104%
CCCCOC(=O)c1ccc(NC(=O)CCl)cc1 | 62.3% | 86% | 18.3% | 57.9% | 92% | -17.1% (active) | 99.2% | -15% (active) | 0.49% (active) | -30.8% (active) | 19.5% | 42.2% | 101% | -53% (active) | 105% | -49.5% (active) | -83.5% (active) | 79.9% | 65.2% | 
CSCCC(NC(=O)C(Cl)Cl)C(=O)O (stereo unspecified) | 102% | 90.2% | 97.5% | 96.3% | 94.1% | 101% | 108% | 97.7% | 90.5% | 91.5% | 101% | 96.7% | 94.7% | 115% | 85.6% | 105% | 106% | 97.8% | 106% | 
CCOC(=O)N[C@H]1CCc2cc(OC)c(OC)c(OC)c2-c2ccc(SC)c(=O)cc21 | 32.2% | 31.6% | 26.8% | 47% | 43.7% | 28.3% |  | 21.9% | 9.15% (active) |  |  | 20.8% | 23.3% | 53.4% | 28.7% | 21.7% | -9.45% (active) | 9.15% (active) | 0.533% (active) | 19.7%
COc1cc(C(=O)N2CCN(c3ccccc3)CC2)c2ccccc2n1 | 3.61% (active) | 51.6% | 36.8% | 44.9% | 57.1% | 60.6% |  | 29.3% | 29.9% |  | 35.1% | 14.3% | 39.4% | 57.5% | 5.77% (active) | 17.4% | -33.5% (active) | 27% | -43.6% (active) | 36.2%
Cc1cccc(-[n+]2noc(N)n2)c1 | 145% | 67.9% | 95.7% | 49.7% | 124% | 46.1% |  |  | 72.8% |  | 68.5% | 100% | 99.2% | 84% | 86.3% |  | 77% | 129% | 84.8% | 59.6%
